Screening data: PubChem, National Center for Advancing Translational Sciences (NCATS)
VDR inh – blocks the human vitamin D receptor; AID 504847; 400,000 tested, 0.93% active; Potency, µM, usual class: inhibitors; P11473; VDR-SRC2-3 peptide fluorescence polarization, 2 h
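Measured by FP: displacement of SRC2-3 coactivator peptide from VDR by library compounds, following a two-hour ambient incubation.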
TDP1 cell CPT – growth inhibition of DT40 Tdp1-/-;hTDP1 cells with camptothecin (screen for TDP1 inhibitors). chicken DT40 Tdp1-/-;hTDP1 cells + 20 nM CPT, ATP luminescence, 48 h. Potency, µM (highest dose often 46.2 µM), actives largely listed as inhibitors. 420,000 tested, 12% active. AID 686979; note: nearly all actives have a fitted effect of over 55% in size
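Chicken DT40 Tdp1-/- cells complemented with human TDP1, 400 cells/well, exposed to compounds plus 20 nM camptothecin for at least 48 h at 37 C; viability read as ATP content by CellTiter-Glo luminescence.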
KAT2A inh – blocks human GCN5L2 histone acetyltransferase; GCN5L2 HAT assay, ThioGlo1 CoA-SH fluorescence; Potency, µM (top dose mostly 58.9 µM), actives largely listed as inhibitors; 390,000 tested, 0.21% active; AID 504327
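Fluorescence readout, Ex340nm/Em540nm: ThioGlo1 (50uM final) reacts with free CoA thiol released as 20nM GCN5L2 acetylates H3(1-25) peptide (75uM) using acetyl-CoA (70uM). Compound and enzyme sat 15 min beforehand; 20 min room-temperature reaction.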
PLK1 PBD inh – blocks phosphopeptide binding to human PLK1 polo-box domain; Plk1 PBD binding of FITC phosphopeptide, fluorescence polarization; AID 720504; 360,000 tested, 2.8% active; P53350; Potency, µM, actives largely listed as inhibitors; note: series mostly up to about 57 µM; nearly all actives have a fitted effect of over 65% in size
Target sequence (P53350 whole entry, looked up, the tested form may be a part): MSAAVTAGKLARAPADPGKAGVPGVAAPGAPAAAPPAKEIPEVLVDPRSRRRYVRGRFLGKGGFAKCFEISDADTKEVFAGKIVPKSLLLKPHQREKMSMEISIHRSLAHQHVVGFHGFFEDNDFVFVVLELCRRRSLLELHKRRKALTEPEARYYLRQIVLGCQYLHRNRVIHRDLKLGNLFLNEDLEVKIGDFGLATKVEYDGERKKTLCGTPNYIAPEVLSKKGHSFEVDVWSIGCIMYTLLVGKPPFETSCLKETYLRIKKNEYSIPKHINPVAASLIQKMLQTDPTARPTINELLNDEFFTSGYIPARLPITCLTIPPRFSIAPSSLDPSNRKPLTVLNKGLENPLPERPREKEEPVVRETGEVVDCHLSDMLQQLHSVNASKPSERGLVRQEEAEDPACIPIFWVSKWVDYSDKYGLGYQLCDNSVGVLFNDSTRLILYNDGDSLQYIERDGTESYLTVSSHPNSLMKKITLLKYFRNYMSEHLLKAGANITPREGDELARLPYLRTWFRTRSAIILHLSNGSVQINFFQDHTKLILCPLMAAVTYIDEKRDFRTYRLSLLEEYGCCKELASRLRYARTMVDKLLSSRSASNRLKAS
DT40 TDP1 no CPT – qHTS for Inhibitors of human tyrosyl-DNA phosphodiesterase 1 (TDP1): qHTS in cells in absence of CPT; AID 686978, 2013; 420,000 tested, 15% active; DT40 Tdp1-/- hTDP1 cells, no CPT, ATP luminescence, 48 h; Potency, µM (highest dose often 46.2 µM), most hits filed as inhibitors; note: nearly all actives have a fitted effect of over 55% in size
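A cellular qHTS used chicken DT40 cells lacking endogenous Tdp1 but carrying stably transfected human TDP1. Compounds were applied without camptothecin, and cell growth kinetics were judged by ATP-dependent luminescence after ≥48 hr.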
TDP1 inh – inhibitors of human tyrosyl-DNA phosphodiesterase TDP1. recombinant TDP1, AlphaScreen DNA substrate cleavage. 350,000 tested, 0.28% active. Potency, µM (highest dose often 130 µM), actives largely listed as inhibitors. AID 485290; note: nearly all actives have a fitted effect of over 40% in size
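Compounds were preincubated with Tdp1 (1 nM final) for 15 min at room temperature before substrate (15 nM final) started a 5 min reaction; beads (10 ug/ml final) were then added for 10 min before AlphaScreen detection.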
A number is an active result; n = inactive; u = inconclusive; x = not tested or not shown; ! = not active in a repeat; [ ] = dose if it differs, or a comment. An excerpt weighted towards active compounds, which were near 18% of everything screened. Calls come from the whole dose curve; as a rule, active = well fitted curve in the direction sought with a large enough effect; inconclusive = small, poorly fitted or top-dose-only effect, or another doubt; inactive = no such curve, though single readings can be large; an effect the other way counts as inactive or inconclusive.

SMILES	VDR inh	TDP1 cell CPT	KAT2A inh	PLK1 PBD inh	DT40 TDP1 no CPT	TDP1 inh
Cc1c(C(=O)NCc2ccccc2)sc(=O)n1Cc1ccccc1F	x	u	x	n	u	x
CC(=O)c1ccc(-c2ccc(C(=O)NCC(c3ccc(F)cc3)N3CCOCC3)o2)cc1 (centres undefined)	n	n	n	n	u	n
COCCCNCC1C(Oc2ccc(Cl)cc2)C(=O)N1c1ccccc1C (centres undefined)	n	u	n	n	16.4µM	n
COc1ccc(OCCN2CCC(C(=O)NC(c3ccc(F)cc3)c3ncccc3C)CC2)cc1 (centres undefined)	x	u	x	n	16µM	x
N[C@H](C(=O)O)c1cccc(O)c1	n	n	n	x	n	n
COc1ccc2[nH]c3c(c2c1)CCN(C(=O)c1cccc(Cl)c1)C3c1ccc(F)cc1 (centres undefined)	u	u	n	x	u	n
CCCCNc1nc(C)nc2c1nc(-c1ccccc1)n2CCCN(C)C	x	x	x	x	x	n
Cc1ccccc1N/C(=C(/C(Cl)=C(Cl)Cl)[N+](=O)[O-])n1nnc2ccccc21	n	16µM	x	u	u	n
COc1cccc(-c2nc(NCCNC(C)=O)c3ccccc3n2)c1	n	n	n	x	n	x
S=c1nc(-c2ccc(Br)cc2)oc2c1CCCC2	n	21µM	n	n	n	n
O=C(OCc1c(-c2ccccc2)ncc2ccccc12)c1ccccc1C(F)(F)F	n	1.03µM	n	n	u	n
CC(=O)OCC1OC(n2cc(F)c(=O)[nH]c2=O)C(OC(C)=O)C1OC(C)=O (centres undefined)	n	8.2µM	x	n	5.2µM	x
CCOc1ccc2[nH]c(=O)c(CN(Cc3ccccc3OC)C(=O)c3ccccc3)cc2c1	n	6.5µM	n	n	3.3µM	n
CNC(=O)/C(C#N)=C/c1cc(C)n(-c2ccc(N3CCOCC3)cc2)c1C	n	3.3µM	n	n	u	n
Cc1ccc(OCC(=O)Nc2cccc(S(=O)(=O)N3CCCC3)c2)cc1C	x	n	x	n	u	x
Cc1ccc(S(=O)(=O)NCCCCCCNS(=O)(=O)c2ccc(C)cc2)cc1	x	u	x	n	23µM	x
Cn1c(-c2ccc(F)c(F)c2)cc2onc(-c3ccccc3)c2c1=O	n	16µM	n	n	23µM	x
O=c1cc(-c2ccccc2Cl)oc2cc(O)cc(O)c12	n	n	n	n	n	n
CCSc1n[nH]c(=S)s1	n	n	32µM	n	n	n
Cc1ccc(S(=O)(=O)c2nc(-c3cccc(C)c3)oc2N2CCN(c3ccccc3)CC2)cc1	n	u	n	x	1.46µM	n
CNc1nc2sc3c(c2c(=O)n1C)CC(C)(C)SC3	n	n	n	n	u	n
Cc1ccc(-c2nc(S(=O)(=O)c3ccc(C)cc3)c(N3CCN(c4ccccc4)CC3)o2)cc1	n	n	n	x	u	n
Cc1ccc(S(=O)(=O)N2CCN(C(=O)CC(C)n3cncn3)CC2)cc1C (centres undefined)	n	n	n	n	n	n
CCOc1cc(CN2CCN(c3cccc(C(F)(F)F)c3)CC2)ccc1OC	n	u	n	n	16µM	n
Cc1ccc(S(=O)(=O)COCCN2CCN(S(=O)(=O)c3ccc(C)cc3)CCC2=O)cc1	n	x	n	x	x	n
SMILES	VDR inh	TDP1 cell CPT	KAT2A inh	PLK1 PBD inh	DT40 TDP1 no CPT	TDP1 inh
COC(=O)c1cccc(N2CCCC2=O)c1	n	n	n	n	n	n
CCOC(=O)N1CCC(NC(=O)c2cnn(-c3cccc(F)c3)c2-n2cccc2)CC1	n	u	n	x	18µM	n
COc1ccc(CCNC(=O)COC(=O)c2ccc(F)c(S(=O)(=O)N3CCOCC3)c2)cc1	n	n	n	n	n	n
COCCNc1nc(N)c([N+](=O)[O-])c(Nc2ccc(F)cc2)n1	n	n	n	n	n	x
CCOC(=O)c1c(C)[nH]c(C)c1S(=O)(=O)N1CCC(C(=O)N2CCN(c3cccc(C)c3C)CC2)CC1	n	18µM	n	x	u	n
Cc1ccc(NC(=O)c2ccc(C#CC3(O)CCCCC3)cc2)cc1C	n	23µM	n	n	16µM	n
COCC(=O)N1CCC(Oc2ccc(C(=O)N(C)CCCC3CCCC3)cc2)CC1	n	18µM	n	n	21µM	n
Cc1cc(OCC(=O)N[C@@H](CSCc2ccccc2)C(=O)O)c2c(C)c(C)c(=O)oc2c1	n	n	u	n	n	x
OCCCNCc1cc2ccc(F)cc2nc1N1CCN(c2cccc(Cl)c2)CC1	x	n[9.04 µM]	x	x	n	x
Cc1cc([N+](=O)[O-])ccc1NC(=O)CN1C2CCC1CC(NC(=O)NC13CC4CC(CC(C4)C1)C3)C2 (centres undefined)	n	15µM	n	n	5.2µM	n
Cc1cc(C)c(C(=O)CSc2n[nH]c(=O)n2C2CC2)cc1C	n	11.2µM	n	n	20µM	n
CCOCCCn1c(SC(C)C(=O)NCC2CCCO2)nc2sc(C)c(C)c2c1=O (centres undefined)	n	n	n	n	n	n
COc1c(C(CC(C)C)OC(C)=O)ccc2c1C(=O)OCc1cc(C)cc(O)c1O2 (centres undefined)	n	9.2µM	n	n	11.6µM	x
O=C(NC1=NCCS1)c1ccc(Cl)c(S(=O)(=O)N2CCc3ccccc32)c1	n	u	n	n	u	n
Cc1ccc2nc(-c3ccccn3)c(Nc3ccccc3C)n2c1	n	16.4µM	n	n	10.3µM	n
CCOC(=O)c1nnc2c(-c3ccc(F)cc3)c(C)nn2c1N	n	n	n	x	n	n
CCCN(CC1CC1)c1nc(N)c2c(N)nc(OC)cc2c1C#N	n	16µM	n	u	23µM	n
CCN(CC)C(=O)C1=C(C)N(Cc2ccccc2)C(=O)C(CC(=O)NC2CCCCC2)C1 (centres undefined)	x	n	x	n	n	x
CCOc1ccc(Nc2nc(N3CCCC3)nc(N3CCN(c4ccc(OC)cc4)CC3)n2)cc1	n	u	n	n	16µM	n
Cn1cccc1C(=O)N1CCC2(CC1)CN(C(=O)Nc1cccc(C#N)c1)C2	n	n	n	x	u	x
CC(Sc1nc2ccccc2c(=O)n1CCCN1CCOCC1)C(=O)N1CCc2ccccc21 (centres undefined)	n	n	x	n	n	x
Cc1c(Cl)cccc1-n1ncc(C(=O)NCc2cccs2)c1C1CCN(C(=O)OC(C)(C)C)CC1	n	u	n	x	u	n
COc1ccc(S(=O)(=O)N2CCCCC2)cc1NC(=O)[C@@H]1CCCN1C(=O)c1cccs1	n	n	n	n	n	n
